{
  "source": "PubChem BioAssay (NCI)",
  "note": "Compounds without any hit were thinned out: in the full panel of roughly 83,000, 20% have a hit.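 Interpretation: 100, growth as untreated; towards 0, rising growth inhibition; 0, no net growth; 0 to -100, cell death. Compounds scoring below 10 were considered active.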 Active and inactive are the calls of the source.",
  "data": [
    {"system": "MDA-MB-468 breast", "experiment": "NCI-60 one-dose screen, 48 h (100 = growth as untreated, 0 = no growth, -100 = all killed)", "settings": "10 µM unless noted", "values": [
      {"smiles": "COc1ccc(/C(C)=N/NS(=O)(=O)c2ccc(C)cc2)cc1OC", "growth": "104% (inactive)"},
      {"smiles": "Cc1ccc(NC(=O)Cn2cc(CN3CCN(c4ccnc5cc(Cl)ccc45)CC3)nn2)cc1", "growth": "88.1% (inactive)"},
      {"smiles": "Cc1c(C(=O)NCCN2CCOCC2)cn2ncnc(Oc3ccc(NC(=O)Nc4ccc(Cl)c(C(F)(F)F)c4)cc3)c12", "growth": "-10.4% (active)"},
      {"smiles": "O=C1Nc2ccc(C(=O)O)c(O)c2C1=O", "growth": "108% (inactive)"},
      {"smiles": "CN(C)c1ccc2oc(=O)c3ccccc3c2c1", "growth": "78.3% (inactive)"},
      {"smiles": "Cc1cnc(C(=O)NNc2nc3sc4c(c3c(=O)n2C)C(C)CCC4)cn1", "note": "(stereo not given)", "growth": "-28% (active)"},
      {"smiles": "Cc1nn(-c2ccc([N+](=O)[O-])cc2)c2ncnc(NCCc3ccccc3)c12", "growth": "111% (inactive)"},
      {"smiles": "CCOC(=O)C1OC1(c1ccccc1)c1ccccc1", "note": "(stereo not given)", "growth": "104% (inactive)"},
      {"smiles": "COc1ccc(NNS(=O)(=O)O)cc1", "growth": "99.3% (inactive)"},
      {"smiles": "COc1cc(C(=O)N(C(C)C)C2CCCCC2)cc(OC)c1OC", "growth": "89.8% (inactive)"},
      {"smiles": "CCOC(=O)c1c(C)nc2c(c1N)/C(=C/c1ccc[nH]1)C(=O)N2Cc1ccc(C(F)(F)F)cc1", "growth": "58.7% (inactive)"},
      {"smiles": "COc1c(N2CC3CCCNC3C2)c(F)cc2c(=O)c(C(=O)N/N=C/c3ccc4c(c3)OCO4)cn(C3CC3)c12", "note": "(stereo not given)", "growth": "63.1% (inactive)"},
      {"smiles": "CN(C)CCS(=O)(=O)Nc1cc(-c2ccc3ncnc(Nc4ccc(F)c(Cl)c4)c3c2)cnc1Cl", "growth": "-53% (active)"},
      {"smiles": "CCCCCCCC/C=C\\CCCCCCCCOc1ccccc1CCOP(=O)(O)OCC[N+](C)(C)C", "growth": "61.9% (inactive)"},
      {"smiles": "COc1ccc(/C=N/Nc2cc(=O)[nH]c3ccc(C)cc23)cc1", "growth": "101% (inactive)"},
      {"smiles": "O=C(NCN1C(=O)c2cccc3cccc(c23)C1=O)N1CCC(Cc2ccccc2)CC1", "growth": "101% (inactive)"},
      {"smiles": "CS(=O)(=O)c1ccc(-c2cc(-c3nnc(SCC(=O)Nc4ccc(C(=O)/C=C/c5ccc(Cl)cc5)cc4)n3-c3ccccc3)c3ccccc3n2)cc1", "growth": "93.2% (inactive)"},
      {"smiles": "N[C@@H]1CCC[C@H]1NCCCCN1C(=O)c2cccc3cccc(c23)C1=O", "growth": "53.9% (inactive)"},
      {"smiles": "CCOC(=O)c1sc(Nc2ccc(Cl)cc2)nc1C", "growth": "-13.9% (active)"},
      {"smiles": "C=C1C(=O)O[C@H]2[C@H]1CC/C(COC(=O)CCCCCCC(=O)OC/C1=C/CC[C@@]3(C)O[C@H]3[C@H]3OC(=O)C(=C)[C@@H]3CC1)=C\\CC[C@@]1(C)O[C@@H]21", "growth": "-23.9% (active)"},
      {"smiles": "O=S(=O)(NCCCNc1nccc(-c2c(-c3cccc(O)c3)nc3occn23)n1)c1ccc(Cl)cc1", "growth": "105% (inactive)"},
      {"smiles": "COc1cc2oc(-c3cccc(NC(=O)c4cccc(Br)c4)c3)cc(=O)c2c(OC)c1OC", "growth": "66.8% (inactive)"},
      {"smiles": "COc1cc(/C=C2\\C(=O)N(Cc3ccc(Cl)cc3)c3ccccc32)cc(OC)c1OC", "growth": "-18.3% (active)"},
      {"smiles": "C/C=C(/C)C(=O)O[C@@H]1CC(C)(C)CC2C34OC(=O)[C@@]21CC[C@@]3(C)[C@]1(C)CCC2C(C)(C)C(=O)CC[C@]2(C)C1C[C@@H]4O", "note": "(stereo not given in full)", "growth": "13.1% (inactive)"},
      {"smiles": "COc1cc(C2CC(c3cccc(Br)c3)=NN2C(C)=O)cc(OC)c1OC", "note": "(stereo not given)", "growth": "24.1% (inactive)"},
      {"smiles": "N#Cc1nc(-c2ccccc2)oc1N1CCC(C2(C(F)(F)F)N=N2)CC1", "growth": "112% (inactive)"},
      {"smiles": "CCOc1ccc(N2C(=O)CCSC2=S)cc1", "growth": "97.1% (inactive)"},
      {"smiles": "COC(=O)CCc1n(Cc2ccc3ccccc3c2)c2ccccc2[n+]1Cc1ccc2ccccc2c1", "growth": "-15% (active)"},
      {"smiles": "Oc1ccc(CSc2nnc(-c3cnccn3)n2-c2ccccc2)c2cccnc12", "growth": "5.53% (active)"},
      {"smiles": "NC(N)=N/N=C/c1ccc(-c2ccc(-c3ccc(Cl)cn3)s2)cc1", "growth": "94.4% (inactive)"},
      {"smiles": "Cc1c2cnccc2c(C)c2c1c1cc(C(=O)O)ccc1n2C", "growth": "-7.86% (active)"},
      {"smiles": "CCN(CC)CCCNCc1cc(-c2ccccc2)nc2cc(Cl)ccc12", "growth": "-25.7% (active)"},
      {"smiles": "Cc1nc(N)[nH]c(=O)c1C", "growth": "103% (inactive)"},
      {"smiles": "Oc1ccc(Cl)cc1Sc1cc(Cl)ccc1O", "growth": "22% (inactive)"},
      {"smiles": "Cc1ccc(S(=O)(=O)NCCCNc2nccc(-c3c(-c4ccccc4)nc4sccn34)n2)cc1", "growth": "53.8% (inactive)"},
      {"smiles": "C#CCN1C(=O)c2ccccc2N(CC#C)C12CCN(Cc1cn(CC(=O)Nc3ccccc3C(N)=O)nn1)CC2", "growth": "72.6% (inactive)"},
      {"smiles": "Cc1ccc(SCN2CCN(c3cccc(Cl)c3)CC2)cc1", "growth": "115% (inactive)"},
      {"smiles": "COC(=O)c1nc(-c2ccc(C)cc2)oc1Sc1ccc(C)cc1", "growth": "121% (inactive)"},
      {"smiles": "c1ccc(CNc2c3ccccc3nc3ccccc23)cc1", "growth": "19.4% (inactive)"},
      {"smiles": "COc1c(C)c(C)c(OC)c2c1[nH]c(=O)c1c3cccnc3cn21", "growth": "114% (inactive)"}
    ]}
  ]
}
